These results are taken from PubChem BioAssay AID434970 (Sanford-Burnham Center for Chemical Genomics, 2010).

Among all 11,000 compounds or so, about 310 (2.8%) were called active. No stated cut-off is given here; in the data, active means activity change below about -85%; inactive means the rest. This excerpt belongs to a sample that is enriched for actives.

For the assay, the system named is intestinal alkaline phosphatase [Mus musculus]. Nature of the assay: activators of mouse IAP, confirmation, biochemical, luminescence, single concentration (AID 434970). The settings on record: purified mouse IAP, CDP-Star luminescence, 30 min, at 10 µM; activation factor: measured here: IAP activation factor, stronger effect = higher value; activity change, negative = activation: stronger effect = lower value.
For `O=C(Cn1cc(C(=O)C2CC2)c2ccccc21)NCC1CCCO1` (configuration not stated), the activation factor was 0.944 and the activity change, negative = activation was 5.6% (inactive).
The like results for `C[C@@H]1CN([C@@H](C)CO)C(=O)Cc2cc(NC(=O)Nc3cccc4ccccc34)ccc2O[C@@H]1CN(C)Cc1ccc(C(F)(F)F)cc1` were, in that order, 1.75 and -75% (inactive).
The like results for `O=C(Nc1nc2ccc(S(=O)(=O)N3CCCCC3)cc2s1)C1CCCO1` (configuration not stated) were, in that order, 0.96 and 4.05% (inactive).
The like results for `CC(/C=N/n1cnnc1)=C\c1ccccc1` were, in that order, 1.02 and -1.9% (inactive).
Turning to `CCOC(=O)C1=CN(Cc2ccco2)S(=O)(=O)N(CC)C1c1ccc(C(F)(F)F)cc1` (configuration not stated), the activation factor amounted to 0.893 and the activity change, negative = activation is 10.7% (inactive).
The like results for `COc1cccc(NC(=S)NC2CC3CCCC(C2)N3CC(C)C)c1` (configuration not stated) were, in that order, 1.72 and -71.5% (inactive).
`COc1cc(NC(=O)NCC2CCN(Cc3ccccc3F)CC2)cc(OC)c1`: the activation factor is 2.67 and the activity change, negative = activation is -167% (active).
The like results for `COc1ccccc1[C@H]1C(c2ccc(F)cc2)=NN(c2ccccc2)[C@@H]1CO` were, in that order, 1.49 and -48.9% (inactive).
The like results for `Cc1ccc(-c2noc(CN3CCC(C(N)=O)CC3)n2)cc1` were, in that order, 0.997 and 0.25% (inactive).
The like results for `COc1ccccc1NC(=S)NCCC(c1ccccc1)c1ccccc1` were, in that order, 1.39 and -38.9% (inactive).
`CCn1c(SCC(=O)Nc2nccs2)nnc1-c1cc2cccc(OC)c2o1`: the activation factor is 0.881 and the activity change, negative = activation was 11.9% (inactive).
Regarding `COC(=O)c1cn(NC(=O)C2CCCO2)c(=O)c2ccccc12` (configuration not stated), the activation factor worked out at 1.03 and the activity change, negative = activation is -3.3% (inactive).
The like results for `Cc1ccc2c(Cl)c(C(=O)Nc3cc(C)on3)sc2c1` were, in that order, 0.873 and 12.6% (inactive).
For the molecule `Cc1ccc(CNC(=O)c2cc(-c3ccccc3)nn2Cc2cc(C)no2)cc1`, the activation factor turned out to be 2.26 and the activity change, negative = activation is -126% (active).
The like results for `COC(=O)C1=NN(c2ccccc2)C2(S1)SC(C(C)=O)=C(C)N2c1ccccc1` (configuration not stated) were, in that order, 0.92 and 8% (inactive).
On to `Cc1ccc(NC(=O)Nc2ccc(F)c(Cl)c2)cc1`, for which the activation factor was determined as 1.35 and the activity change, negative = activation was -35% (inactive).
With `Cc1ccc(NC(=O)Nc2ccc3c(c2)N(C)C(=O)CS3)cc1C`, the activation factor is 1.92 and the activity change, negative = activation was -91.7% (inactive).
The like results for `CC(O)[C@H](NC(=O)C1(c2ccccc2)CCN(C(=O)OC(C)(C)C)CC1)C(=O)O` (some centres not stated) were, in that order, 1.15 and -15.3% (inactive).
The like results for `CCN(CC)c1ccc(NC(=O)c2cccc(OC)c2)c(C)c1` were, in that order, 0.97 and 3.05% (inactive).
The like results for `C=CCn1c(=O)c2ccccc2n2c(Sc3nnnn3-c3ccccc3)nnc12` were, in that order, 1 and -0.35% (inactive).
For the molecule `OCCN1CCN(C(=S)c2ccc(Cl)c(Cl)c2)CC1`, the activation factor is 0.845 and the activity change, negative = activation is 15.5% (inactive).
The like results for `Fc1cccc(NC(=S)NCc2ccccc2Cl)c1` were, in that order, 1.27 and -27.2% (inactive).
For the molecule `COc1cc(C2CC(=O)Oc3ccc(C(C)(C)C)cc32)cc(OC)c1OC` (configuration not stated), the activation factor worked out at 1.07 and the activity change, negative = activation is -6.8% (inactive).
As to `CNC(=O)Nc1ccc(Cl)cc1`, the activation factor is 1.26 and the activity change, negative = activation is -26.3% (inactive).
The like results for `c1coc(C2Nc3cccc4cccc(c34)N2)c1` were, in that order, 0.307 and 69.3% (inactive).
The like results for `O=C(NCCc1ccncc1)Nc1ccc(Cl)cc1` were, in that order, 1.09 and -8.6% (inactive).
The like results for `O=C(Cn1nnc(-c2ccc(Cl)cc2)n1)NC1CC2CCC1C2` (configuration not stated) were, in that order, 1.15 and -15.3% (inactive).
With `COC(=O)CCN(C(=O)C1C2CC3CC(C2)CC1C3)c1ccccn1` (configuration not stated), the activation factor was found to be 0.948 and the activity change, negative = activation was 5.2% (inactive).
As to `COc1cc(CN(C2CC2)S(=O)(=O)c2ccccc2Br)cc(OC)c1`, the activation factor worked out at 1.07 and the activity change, negative = activation is -7.4% (inactive).
For the molecule `S=C(Nc1cccc(Cl)c1)NC1CC2CCCC(C1)N2C1CCCC1` (configuration not stated), the activation factor is 1.44 and the activity change, negative = activation was -44.3% (inactive).
The like results for `O=C(Nc1ccc(Cl)cc1Cl)NC1CCN(S(=O)(=O)c2ccc(F)cc2)CC1` were, in that order, 2.16 and -116% (active).
The like results for `Cc1ccccc1NC(=S)NC(NC(=O)c1ccccc1C)C(Cl)(Cl)Cl` (configuration not stated) were, in that order, 2.07 and -107% (active).
The like results for `NCCCCCc1nnc(SCC(=O)c2ccc(Cl)cc2)o1` were, in that order, 1.08 and -7.9% (inactive).
Consider `Cc1ccc(CC(NC(=O)C2CCCCC2)C(=O)O)cc1` (configuration not stated), for which the activation factor amounted to 1.07 and the activity change, negative = activation is -6.55% (inactive).
The like results for `Cc1ccc(NC(=S)NC2CCSc3ccccc32)cc1C` (configuration not stated) were, in that order, 2.71 and -172% (active).
For `CC(C)n1cc(CN2CCC(C(=O)Nc3cccc(-c4cccc(Cl)c4)c3)CC2)cn1`, the activation factor came out at 3.97 and the activity change, negative = activation was -297% (active).
The like results for `CCCNC(=O)c1ccc(SC)cc1OC` were, in that order, 0.92 and 8% (inactive).
The like results for `CCOC(=O)N1CCN(C(=O)Cn2c(C)cc3ccccc3c2=O)CC1` were, in that order, 1.12 and -11.8% (inactive).
The like results for `Cc1ccc(NC(=O)C2CCN(C(=O)NC3CCCCC3)CC2)c(C)c1` were, in that order, 1.02 and -1.95% (inactive).
Consider `COc1ccc(OC)c(N)c1`, for which the activation factor was found to be 0.877 and the activity change, negative = activation is 12.3% (inactive).
The like results for `O=C1[C@@H](Oc2ccccc2)[C@@H](c2ccccc2)N1c1ccccc1` were, in that order, 0.938 and 6.25% (inactive).
`COc1ccc(C(=O)Nc2ccc(S(=O)(=O)N3CCCCC3)cc2)cc1`: the activation factor came out at 1.11 and the activity change, negative = activation is -11% (inactive).
The like results for `CCCCNC(=O)C(C)N(CCN(C)C)C(=O)CCCN1C(=O)NC(c2ccc(Cl)cc2)C(C(=O)OCc2ccccc2)=C1C` (configuration not stated) were, in that order, 1.19 and -18.9% (inactive).
For the molecule `Cc1cccc(NC(=S)NC2CC3CCCC(C2)N3Cc2cccs2)c1C` (configuration not stated), the activation factor was determined as 1.15 and the activity change, negative = activation was -14.8% (inactive).
The like results for `CCOc1ccccc1N(CC(=O)NC1CCCCC1)S(C)(=O)=O` were, in that order, 0.972 and 2.85% (inactive).
The like results for `CCCCCOc1ccc(C(=O)CCC(=O)NNC(=O)c2ccncc2)cc1` were, in that order, 3.52 and -252% (active).
The like results for `O=C(CSc1ncn[nH]1)NCCc1ccccc1` were, in that order, 1.1 and -10.3% (inactive).
On to `C=CCN1C2CCCC1CC(NC(=O)Nc1cccc(C(C)=O)c1)C2` (configuration not stated), for which the activation factor stood at 0.972 and the activity change, negative = activation was 2.8% (inactive).
Turning to `CCOP(=O)(OCC)C(NC(=O)Nc1ccc(C)c(Cl)c1)c1ccccc1` (configuration not stated), the activation factor came out at 2.59 and the activity change, negative = activation was -159% (active).
The like results for `CCOC(=O)C1=CN(CC)S(=O)(=O)NC1c1ccc(F)c(Cl)c1` (configuration not stated) were, in that order, 1.1 and -9.6% (inactive).
The like results for `N#Cc1ccc(NC(=O)Nc2ccc(Cl)cc2)cc1` were, in that order, 1.73 and -72.5% (inactive).
The like results for `O=C(c1cc(-c2cccs2)on1)N1CCN(C(c2ccccc2)c2ccccc2)CC1` were, in that order, 0.971 and 2.95% (inactive).
Consider `N/C(COc1cccc(Cl)c1)=N\NS(=O)(=O)c1ccccc1`, for which the activation factor was found to be 0.875 and the activity change, negative = activation was 12.6% (inactive).
The like results for `COc1ccc(CN2C3CCCC2CC(NC(=O)Nc2ccccc2)C3)cc1` (configuration not stated) were, in that order, 4.65 and -365% (active).
The like results for `Cc1ccc(-c2cc(C(F)F)n3ncc(C(=O)N4CCN(c5cccc(C)c5C)CC4)c3n2)cc1` were, in that order, 0.892 and 10.8% (inactive).
With `Cc1ccccc1NC(=O)NCCCN1CCN(c2ccccc2)CC1`, the activation factor is 1.27 and the activity change, negative = activation was -27.2% (inactive).
The like results for `CCOc1ccc2[nH]c3c(NCCC(C)C)ncnc3c2c1` were, in that order, 1.85 and -84.7% (inactive).
The like results for `Cc1cc(C)cc(NC(=O)NCC2CCN(Cc3cc(C)ccc3C)CC2)c1` were, in that order, 2.32 and -132% (active).
With `O=C(Nc1cnn(Cc2ccccc2)c1)NC12CC3CC(CC(C3)C1)C2`, the activation factor was 2.05 and the activity change, negative = activation is -105% (active).
The like results for `O=C(Nc1cccc(F)c1)Nc1cccc(Cl)c1` were, in that order, 2.11 and -111% (active).
The like results for `COc1ccc(NC(=O)Nc2ccc3c(c2)C(=O)N([C@H](C)CO)C[C@H](C)[C@@H](CN(C)C(=O)Nc2ccc4c(c2)OCO4)O3)cc1` were, in that order, 1.63 and -62.9% (inactive).
The like results for `COc1ccc(-c2noc(CCC(=O)N3CCN(c4ccc(F)cc4)CC3)n2)cc1` were, in that order, 1.1 and -10.3% (inactive).
`COc1cc(-c2nnc3sc(Cc4ccccc4)nn23)cc(OC)c1OC`: the activation factor worked out at 0.942 and the activity change, negative = activation is 5.85% (inactive).
With `CN(CC(=O)NC(c1ccccc1)c1ccccc1)Cc1nc2ccccc2c(=O)[nH]1`, the activation factor worked out at 2.71 and the activity change, negative = activation was -171% (active).
The like results for `CC(C)C(=O)Nc1ncc(C(F)(F)F)cc1Cl` were, in that order, 1.02 and -2.1% (inactive).
`C#CCOCCOCCOCCNc1nc(N2CCN(C(=O)CCCCCCCCCCNC(=O)[C@H](CO)n3cc(CCCSC)nn3)CC2)nc(N2CCN(C(=O)CCCCCCCCCCNC(=O)[C@H](CCCN=C(N)N)n3cc(C[C@@H](C)CC)nn3)CC2)n1`: the activation factor was determined as 5.98 and the activity change, negative = activation was -498% (active).
The like results for `C#CCOCCOCCOCCNc1nc(N2CCN(C(=O)CCCCCCCCCCNC(=O)[C@H]([C@@H](C)CC)n3cc(CCCCN=C(N)N)nn3)CC2)nc(N2CCN(C(=O)CCCCCCCCCCNC(=O)[C@H](CCCCN)n3cc(C)nn3)CC2)n1` were, in that order, 8.54 and -754% (active).
Regarding `CC(C)c1ccc(NC(=S)NCc2ccc3c(c2)OCO3)cc1`, the activation factor is 1.36 and the activity change, negative = activation was -36.3% (inactive).
Regarding `CCSc1nc(N)c2c(C)c(C)sc2n1`, the activation factor was determined as 1.11 and the activity change, negative = activation was -10.9% (inactive).
`COc1ccc(C2C(C#N)=C(N)N(c3sc4c(c3C#N)CCCC4)C3=C2C(=O)CC(C)(C)C3)cc1OC` (configuration not stated): the activation factor was determined as 0.851 and the activity change, negative = activation is 14.9% (inactive).
For `O=C(CSc1nnc(C2CC2)n1Cc1ccccc1)N1CCN(S(=O)(=O)c2ccccc2)CC1`, the activation factor was 1.04 and the activity change, negative = activation is -4.25% (inactive).
Turning to `COc1ccc(C(=O)O)cc1S(=O)(=O)Nc1cccc(C)c1`, the activation factor was determined as 0.988 and the activity change, negative = activation was 1.25% (inactive).
The like results for `COc1ccc(OC)c(S(=O)(=O)N2CCC(C(=O)NC(C)c3ccccc3)CC2)c1` (configuration not stated) were, in that order, 1.03 and -3.4% (inactive).
The like results for `Cc1ccc(SCC(=O)Nc2ccc(N3CCN(C)CC3)c(F)c2)c(C)c1` were, in that order, 1.13 and -13% (inactive).
The like results for `COc1cc(NC(=O)NCC2CCN(Cc3ccc(C)cc3)CC2)cc(OC)c1OC` were, in that order, 1.88 and -88.3% (inactive).
Turning to `COc1ccc(NC(=S)Nc2cccc(S(=O)(=O)N3CCCCC3)c2)cc1`, the activation factor worked out at 1.01 and the activity change, negative = activation is -1.4% (inactive).
